Publication PMC4552634, “A New Set of Chemical Starting Points with Plasmodium falciparum Transmission-Blocking Potential for Antimalarial Drug Discovery” (PLoS ONE, 2015)
Hit rate of the full screen: of about 13,000 compounds, about 3,200 (25%) showed an effect of 50% or more. Some of the results follow.

test system: P. falciparum stage V gametocytes; parameters: BacTiter-Glo ATP luminescence viability of purified stage V gametocytes in 384-well plates, per cent inhibition versus DMSO; settings: 48 h, 5 µM; inhibitor

SMILES	% Inhibition [%]
CCN(CC)CCNC(=O)c1ccc(NC(=O)c2cn(-c3ccccc3)nc2-c2cccs2)cc1 [TCMDC-124032]	29.35
CN1CCN(CCCN(Cc2ccc(-c3cccc(CNCc4ccc5c(c4)OCO5)c3)cc2)C(=O)NC2CCCCC2)CC1 [TCMDC-140642]	56.14
CCCCCCCCOc1ccc(N2C(N)=NC(N)=NC2(C)C)cc1 [TCMDC-137707]	-8.138
CC(=O)c1cccc(NC(=O)NC2CCN(c3ccnc(Nc4ccc(F)cc4)n3)C2)c1 (stereo not drawn) [TCMDC-133594]	-13.54
COc1cc2nc(C)nc(Nc3ccc(Oc4ccccc4)cc3)c2cc1OC [TCMDC-131940]	0.7535
Cc1ccc(C)c(NC(=O)CC2C(=O)N(c3ccccc3)C(=S)N2Cc2ccco2)c1 (stereo not drawn) [TCMDC-124000]	88.68
NCc1cccc(-c2ccccc2CNC2CCN(Cc3ccccc3)CC2)c1 [TCMDC-140467]	102.5
CCn1c(-c2nonc2N)nc2c(-c3cccc(NC(=O)Nc4cccc(Cl)c4)c3)ncc(OCCCN)c21 [TCMDC-136193]	104.3
COC(=O)C(C)NCC(=O)c1ccccc1 (centres unmarked) [TCMDC-131767]	45.43
COc1cccc(CN2CCC(CCOC(c3ccccc3)c3ccccc3)CC2)c1O [TCMDC-136041]	-8.929
O=C(Nc1cccc(OC2CCN(Cc3ccccc3)CC2)c1)Nc1cccc([N+](=O)[O-])c1 [TCMDC-139544]	-4.381
COc1ccc(C(=O)CCC(=O)N(Cc2ccc(-c3ccc(CNCCc4ccc(S(C)(=O)=O)cc4)cn3)cc2)Cc2ccc3c(c2)OCO3)cc1F [TCMDC-141514]	67.48
CN(C)CCCN(C)C(=O)c1cc2cc(-c3ccccc3)ccc2n1S(=O)(=O)c1ccccc1 [TCMDC-139127]	25.92
CCNc1cc(C(=O)N[C@@H](Cc2ccccc2)[C@H](O)CNC2(C)CCCCC2)cc(N2CCCCS2(=O)=O)c1 [TCMDC-134703]	93.77
CCCCCCCNCCNc1cc(C)nc2ccccc12 [TCMDC-137556]	91.75
NC(=O)C1CCN(Cc2cccc(-c3cccc(-c4nc5cc(C(F)(F)F)ccc5[nH]4)c3)c2)CC1.O=C(O)C(F)(F)F [TCMDC-132696]	-65.64
CCCCOc1ccc(-c2nc3ccccc3[nH]2)cc1 [TCMDC-123930]	57.83
CCN(CC)CCN(Cc1ccc(-c2ccc(C(F)(F)F)cc2)cc1)C(=O)Cn1c(CCc2cccc(F)c2F)nc(=O)c2ccc(C)cc21 [TCMDC-141086]	74.83
Fc1ccccc1COc1ccc(Nc2ncnc3ccc(I)cc23)cc1Cl [TCMDC-138627]	9.829
O=C(CCCC(=O)Nc1ccc(C2=NCCN2)cc1)Nc1ccc(C2=NCCN2)cc1 [TCMDC-138427]	-1.956
O=C(Cc1cccc(Cl)c1)Nc1cccc(-c2c[nH]c3nc(Nc4cccc(O)c4)ncc23)c1 [TCMDC-134681]	-6.738
O=C(Nc1ccc(Cl)cc1)OCCn1nnnc1C(c1ccc(Cl)cc1)N1CCOCC1 (centres unmarked) [TCMDC-124138]	-11.24
COCCNCc1ccc(-c2ccc(CNC3CCN(Cc4ccccc4)CC3)cc2)cc1 [TCMDC-140490]	23.65
CCC(=O)Nc1ccc(Nc2nc(C)cc(N3CCCC3)n2)cc1 [TCMDC-124971]	-15.13

SMILES	% Inhibition [%]
CCCCCN1C(=O)C(c2ccccc2)(c2ccccc2)N=C1N [TCMDC-136877]	-32.2
Cc1noc(-c2ccc(O)cc2O)c1-c1ccc2c(c1)OCCCO2 [TCMDC-124197]	16
COc1ccc(CN2CCCN(Cc3cccc(C(=O)Nc4ccc(C(C)(C)C)cc4)c3)CC2)cc1 [TCMDC-135986]	5.589
CCC1N=C(N)N=C(N)N1OCCCOc1c(Cl)cc(Cl)cc1Cl (centres unmarked) [TCMDC-131697]	23.8
Oc1ccccc1CNC1CCCCC1NCc1ccccc1O (centres unmarked) [TCMDC-138468]	62.18
O=C(/C=C/c1ccccc1Cl)Nc1ccc(Br)c(OCCN2CCC(O)(c3ccccc3)CC2)c1 [TCMDC-140960]	2.038
O=C(/C=C/c1ccc(Cl)c(Cl)c1)NCC1CCN(Cc2ccc(O)cc2)CC1 [TCMDC-141740]	34.51
CCOc1c(OC)ccc2c1CCN(CCN1CCC(CNC(=O)c3ccc(-c4ccc(C#N)cc4)cc3)CC1)C2 [TCMDC-138848]	-12.76
COc1ccc2nc(-c3ccccc3)cc(NN=Cc3ccc([N+](=O)[O-])o3)c2c1 [TCMDC-142040]	-17.37
CN1CCN(c2ccc(-c3cc(-c4ccncc4)c(-c4ccc(Cl)c(O)c4)o3)cc2)CC1 [TCMDC-141308]	9.946
COc1cc2nc(C)nc(Nc3cccc(Br)c3)c2cc1OC [TCMDC-131939]	-0.682
CCC1CN(S(=O)(=O)c2ccc3c(c2)NC(=O)CC(=O)N3)c2cc(Cl)ccc2O1 (centres unmarked) [TCMDC-125278]	25.65
Cc1cc(O)cc2c(C3CCN(CC4CCC(NC(=O)/C=C/c5ccccc5Cl)CC4)CC3)c[nH]c12 (centres unmarked) [TCMDC-139924]	-46.01
CN1CCN(Cc2ccc(OCc3cccc(COc4ccc(CN5CCN(C)CC5)cc4I)c3)c(I)c2)CC1 [TCMDC-137239]	60.02
CC(C)CNCc1cccc(-c2ccc(CN(CCCN3CCN(C)CC3)C(=O)/C=C/c3ccccc3)cc2)c1 [TCMDC-140545]	109.3
N#Cc1ccc2c(c1)CCN(CCC1CCC(NC(=O)/C=C/c3ccc4[nH]ccc4c3)CC1)CC2 (centres unmarked) [TCMDC-139666]	5.34
CCCCc1ccc(S(=O)(=O)Nc2ccc3c(c2)CCN(Cc2c[nH]c4cnccc24)CC3)cc1 [TCMDC-136797]	-5.765
O=C(Nc1cccc2ccccc12)N1CCc2cc3nccc(N4CCN5CCC[C@H]5C4)c3cc21 [TCMDC-140051]	-22.56
Cc1[nH]c(C)c(-c2ccc(Oc3ccc(Cl)cc3)c(Cl)c2)c(=O)c1Br [TCMDC-137409]	21.95
Nc1ccc(-c2nc3c(ccc4ccccc43)[nH]2)cc1 [TCMDC-124395]	24.31
CCCC(=O)c1cnc2c(I)cccc2c1Nc1ccccc1C [TCMDC-138960]	-3.378
O=C(Cc1ccccc1)NC(Nc1ccc([N+](=O)[O-])cc1)C(Cl)(Cl)Cl (centres unmarked) [TCMDC-125789]	52.36
CC(=O)c1ccc(NC(=O)Nc2ccc(N(C)c3ccnc(Nc4cccc(CS(C)(=O)=O)c4)n3)cc2)cc1 [TCMDC-138736]	-10.01
